# Compound activity as filed in PubChem.
# This is a sample that favours compounds with a hit; in the whole collection about 19% have one here.
# IL-1B inflam inh – blocks inflammasome-driven IL-1 beta release. THP-1 LPS/ATP IL-1B secretion, AlphaLISA, 16 h; hits give low values. activity change, % at 57.5 µM. 360,000 compounds, 4.7% hits; in the data active means activity change below about -50%; inconclusive means mostly about -30% to -49%
#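 Secreted IL-1B measured by AlphaLISA bead assay after 16 h compound exposure of THP-1 cells; compounds (final up to 57.5 uM) added 1 h before LPS (250 ng/mL) and ATP (1.25 mM) stimulation; lower signal means less secretion.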
# HT1080-NT tox – kills 2HG-producing HT-1080-NT fibrosarcoma cells | HT-1080-NT fibrosarcoma viability, CellTiter-Glo ATP luminescence, 48 h | 360,000 compounds, 1.6% hits | Potency, µM (titrated, usually from 46.1 µM), inactives show at the top dose activity, negative = less viability, hits mostly cytotoxic;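 further: NT is the 2HG producing partner of a matched IDH1 knockdown line; potency means the concentration at half of the fitted maximal effect; 0% = DMSO-treated cells and -100% = media-only wells without cells; nearly all actives have a fitted effect of over 55% in size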
#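 Toxicity toward the 2HG-producing NT line was scored as %Activity, normalised to DMSO and no-cell wells, from CellTiter-Glo luminescence after 48 hours' treatment.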
# TDP1 cell noCPT – qHTS for Inhibitors of human tyrosyl-DNA phosphodiesterase 1 (TDP1): qHTS in cells in absence of CPT; DT40 Tdp1-/- hTDP1 cells, no CPT, ATP luminescence, 48 h; AID 686978, 2013; Potency, µM (series often up to 46.2 µM), without a hit: at the top dose activity change, negative = growth inhibition, hits mostly inhibitors; 420,000 compounds, 15% hits; further: potency means the concentration at half of the fitted maximal effect; nearly all actives have a fitted effect of over 55% in size
#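 Camptothecin absent (DMSO only). Human TDP1-complemented DT40 knockout cells, 400 cells/well, 37 °C for minimum 48 hr; ATP measured via CellTiter-Glo, 30 min dark incubation, luminescence.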
# TDP1 cell CPT – growth inhibition of DT40 Tdp1-/-;hTDP1 cells with camptothecin (screen for TDP1 inhibitors). chicken DT40 Tdp1-/-;hTDP1 cells + 20 nM CPT, ATP luminescence, 48 h. Potency, µM (highest dose often 46.2 µM), without a hit: at the top dose activity change, negative = growth inhibition, usual class: inhibitors. 420,000 compounds, 12% hits. AID 686979; further: potency means the concentration at half of the fitted maximal effect; nearly all actives have a fitted effect of over 55% in size
#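 Chicken DT40 Tdp1-/- cells complemented with human TDP1, 400 cells/well, exposed to compounds plus 20 nM camptothecin for at least 48 h at 37 C; viability read as ATP content by CellTiter-Glo luminescence.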
# HT1080 IDH1KD tx – toxicity to HT-1080 IDH1 knockdown cells (counter line) | HT-1080 IDH1 knockdown viability, ATP luminescence, 48 h | 360,000 compounds, 2% hits | AID 686971 | Potency, µM (titrated, usually from 46.1 µM), without a hit: top-dose activity, negative = toxicity, most hits filed as cytotoxic;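 further: potency means the concentration at half of the fitted maximal effect; 0% = DMSO wells and -100% = cell-free medium wells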
#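 Assay cells: HT-1080 with IDH1 knockdown, 750 per well, RPMI/5% FBS. Exposure: 48 h at 37 °C following 2 h pre-incubation. Read: CellTiter-Glo luminescence; fitted concentration-response, curve class assigned.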
# Numbers without * were called inactive; ? = inconclusive; / = no result given; [ ] = dose if it differs, or a comment. Unless noted, the call rests on the fitted dose curve; in most records, active means well fitted curve in the direction sought with a large enough effect; inconclusive means small, poorly fitted or top-dose-only effect, or another doubt; inactive means no such curve, though single readings can be large; an effect the other way counts as inactive or inconclusive. Unless noted, on the % scale 0 is the no-effect control and ±100 the full control effect.
SMILES,IL-1B inflam inh,HT1080-NT tox,TDP1 cell noCPT,TDP1 cell CPT,HT1080 IDH1KD tx
N#Cc1c(N)oc(-c2ccco2)c1-c1ccco1,?,-0.5%,16.4µM*,?,-0.6%
COc1ccc(C(=O)NCc2nnc(SC)n2-c2ccccc2C)c(OC)c1OC,/,/,-17.4%,5.9%[9.04 µM],/
CC(C)n1ncc2c(C(=O)Nc3ccc(S(C)(=O)=O)cc3)cc(C3CC3)nc21,-26.3,-12.6%,?,?,0.7%
CCCN(CCC)C(=O)Cn1c(=O)n(-c2cccc(OC)c2)c(=O)c2c(C)c(C(=O)N(C)C)sc21,/,/,-3.3%,-8.1%,/
COc1cccc(/C=N/NC(=O)c2cccc3ccccc23)c1,32.9,-12.1%,?,?,-17.0%
CCn1c(=O)c(C(=O)NCc2ccc(OC)cc2)c(O)c2ccccc21,39.7,1.9%,23.1µM*,23.1µM*,-9.1%
CCOC(=O)C(CC)n1cnc2c(cnn2-c2ccc(Cl)cc2)c1=O (configuration not stated),15.2,-0.9%,18.4µM*,?,-13.9%
O=C(COC(=O)/C=C/c1cccs1)Nc1nc(-c2ccccc2)cs1,-12.6,-21.4%,13µM*,16.4µM*,-12.9%
COc1cc2c(NC3CCN(C)CC3)nc(N3CCCN(C)CC3)nc2cc1OCCCN1CCOCC1,/,/,11.2µM*,7.94µM*,/
COc1ccc(C(OCC(O)CNCCc2ccccc2)c2ccc(OC)cc2)cc1 (configuration not stated),-107.2*,23.1µM*,18.4µM*,23.1µM*,23.1µM*
O=C(Nc1ccccc1)c1cc(C2CCCN(C(=O)CCc3ccccc3)C2)on1 (configuration not stated),6.6,0.6%,?,25.9µM*,0.3%
O=C(NCCS(=O)(=O)N1CCN(Cc2ccccc2)CC1)c1ccccc1,4.7,5.3%,?,6.4%,4.0%
COc1ccc(-c2cc(C(F)(F)F)nc(SCC(=O)NCc3ccc(OC)c(OC)c3)n2)cc1,/,/,?,23.1µM*,/
Cc1no[n+]([O-])c1COc1cccc(/C=C2\N=C(c3ccccc3)OC2=O)c1,-14.9,-5.9%,1.1%,-8.0%,5.0%
CC1(C)Cc2c(C#N)c(N3CCOCC3)nc(-c3ccccc3)c2CO1,-16.3,3.8%,?,-18.3%,-2.4%[9.24 µM]
O=C(NCc1ccc(F)cc1)c1cc(-c2ccncc2)nc2ccccc12,15.4,?,?,?,-1.0%
Cc1cc(C)c2c(CN3CCN(c4ccccc4F)CC3)cc(=O)oc2c1,14.3,18.9%,?,23.1µM*,13.8%
CS(=O)(=O)c1ccc(Nc2nc(C(N)Cc3ccc(C(F)(F)F)cc3)cs2)cc1 (configuration not stated),-20.9,18.4µM*,-83.8%,20.6µM*,?
Cc1ccc(S(=O)(=O)c2cn(CC(=O)Nc3ccccc3C)c3cc4c(cc3c2=O)OCO4)cc1,/,/,-3.9%,0.4%,/
CC(C)Cn1c(=O)c(C(=O)NCc2ccc3c(c2)OCO3)c(O)c2ccccc21,34.3,-17.2%,?,23.1µM*,-10.6%
COC(=O)c1c(-c2ccc(N(C)C)cc2)sc2ccc(OC)cc12,38.7,?,13µM*,?,-3.4%
Cc1cc2c(cc1S(=O)(=O)NCCc1ccccc1)NC(=O)CO2,-20.4,-2.2%,-19.3%,-6.6%,-2.3%
Cc1ccc(Nc2nc(N)c(C#N)c(CC#N)c2C#N)cc1,-97.0*,?,1.9%,-15.0%,?
N#C/C(=C(/O)CN1CCOCC1)c1nc2ccccc2s1,2.2,-6.3%,-28.2%,8.2%,-4.0%
O=C(CSc1oc(-c2ccc(F)cc2)nc1S(=O)(=O)c1ccc(Cl)cc1)c1ccccc1,/,/,14.6µM*,16.4µM*,/
SMILES,IL-1B inflam inh,HT1080-NT tox,TDP1 cell noCPT,TDP1 cell CPT,HT1080 IDH1KD tx
Cc1nn(Cc2ccccc2)c(Cl)c1/C=N/NC(=O)c1cccnc1,48.5,-4.5%,?,-2.1%,-28.1%
CCCCC(=O)Nc1ccc(NC(=S)NC(=O)c2cccs2)cc1OC,0.0,14.6%,-17.4%,-3.9%,9.8%
COc1cc(/C=N/NC(=O)c2cccc([N+](=O)[O-])c2)ccc1OCc1ccccc1,-2.8,13.9%,?,?,4.4%
Cc1ccc(-n2nnnc2SC(C)C(=O)NCC(=O)Nc2ccc(F)c(F)c2F)c(C)c1 (configuration not stated),?,-11.9%,14.6µM*,18.4µM*,-14.0%
COc1ccccc1Nc1nc(N)nc(CSC(=S)N2CC(C)CC(C)C2)n1 (configuration not stated),-2.7,-14.7%,?,?,-12.1%
COc1ccc(CNC(=O)Nc2cc(C)ccc2C)cc1,4.8,10.8%,-19.5%,-19.5%,2.4%
O=C(/C=C/c1ccc(Br)cc1)NC1CCCCCC1,-10.8,4.9%,?,-13.0%,-0.5%
CCOC(=O)N1CCN(C(=O)c2cn(CC)c3ccc(S(=O)(=O)N4CCCCC4)cc3c2=O)CC1,-3.2,1.1%,8.8%,-12.6%,-1.0%
CCN(CC)S(=O)(=O)c1cc(-c2nn(C)c(=O)c3ccccc23)ccc1C,37.8,-13.8%,16.4µM*,23.1µM*,-19.8%
NC(=O)CSc1nc2c(sc3ccccc32)c(=O)n1CCCC(=O)NCC1CCCO1 (configuration not stated),8.6,-22.7%,-4.9%,-20.4%,-13.8%
CCC(C)[C@H]1CNCCN1CCc1cccc2ccccc12 (some centres not stated),-7.4,-27.8%,?,16.4µM*,-0.3%
CCc1ccc2nc(NC(=O)C3CSC4(C)CCC(=O)N34)sc2c1 (configuration not stated),-55.3*,-27.9%,?,-27.5%,-18.9%
CCSc1ccccc1C(=O)N1CCC2(CC1)CC(=O)c1ccccc1O2,-0.8,-1.1%,16.4µM*,-45.6%,-2.2%
CCN1/C(=C/c2ccc3cc(C)ccc3[n+]2C)Sc2ccc3sccc3c21,-13.4,16.4µM*,0.581µM*,0.411µM*,?
COC(=O)c1ccccc1-c1cc(C)cc2c1OC(CNC(=O)c1cc(C)on1)C2 (configuration not stated),/,/,?,-8.5%[9.04 µM],/
CCOC(=O)c1ccc(NC(=O)c2ccc3c(c2)CCN3S(=O)(=O)c2ccc(Cl)cc2)cc1,/,/,?,7.31µM*,/
CCCCCC(=O)N1C[C@H](O)[C@@H](n2cc(-c3ccc(F)cc3)nn2)C[C@@H]1c1ccc(C)cc1,?,-14.5%,?,?,-21.1%
COc1cc(/C=C/C(=O)Nc2ccc(N3CCCCC3)c(S(=O)(=O)Nc3ccccc3Cl)c2)cc(OC)c1OC,16.8,4.6%,2.59µM*,?,24.9%
O=C(CSc1nnc(COc2ccccc2)o1)NCCc1ccccc1,-0.3,-1.2%,7.31µM*,8.2µM*,?
